Experimental data as given in PubChem BioAssay (NCATS).
Results filed as inconclusive are left out. Calls of active or inactive are those of the source. Calls follow the shape of the dose curve; as a rule, active = well fitted inhibition curve with a large enough effect; inconclusive = small, poorly fitted or top-dose-only effect; inactive = no such curve, though single readings can be large or run the other way.

Columns and labels:
Furin (Homo sapiens) = Furin (Homo sapiens) (UniProt P09958); assay: Furin counterscreen qHTS for Zika virus inhibitors (AID 1347149);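 also: purified recombinant full-length human furin enzyme at 5 nM; fluorescence gain from furin cutting a BOC-RVRR-AMC peptide substrate over 15 min; nearly all actives have a fitted effect of over 70% in size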
Sequence of Furin (Homo sapiens) (P09958 whole entry, looked up): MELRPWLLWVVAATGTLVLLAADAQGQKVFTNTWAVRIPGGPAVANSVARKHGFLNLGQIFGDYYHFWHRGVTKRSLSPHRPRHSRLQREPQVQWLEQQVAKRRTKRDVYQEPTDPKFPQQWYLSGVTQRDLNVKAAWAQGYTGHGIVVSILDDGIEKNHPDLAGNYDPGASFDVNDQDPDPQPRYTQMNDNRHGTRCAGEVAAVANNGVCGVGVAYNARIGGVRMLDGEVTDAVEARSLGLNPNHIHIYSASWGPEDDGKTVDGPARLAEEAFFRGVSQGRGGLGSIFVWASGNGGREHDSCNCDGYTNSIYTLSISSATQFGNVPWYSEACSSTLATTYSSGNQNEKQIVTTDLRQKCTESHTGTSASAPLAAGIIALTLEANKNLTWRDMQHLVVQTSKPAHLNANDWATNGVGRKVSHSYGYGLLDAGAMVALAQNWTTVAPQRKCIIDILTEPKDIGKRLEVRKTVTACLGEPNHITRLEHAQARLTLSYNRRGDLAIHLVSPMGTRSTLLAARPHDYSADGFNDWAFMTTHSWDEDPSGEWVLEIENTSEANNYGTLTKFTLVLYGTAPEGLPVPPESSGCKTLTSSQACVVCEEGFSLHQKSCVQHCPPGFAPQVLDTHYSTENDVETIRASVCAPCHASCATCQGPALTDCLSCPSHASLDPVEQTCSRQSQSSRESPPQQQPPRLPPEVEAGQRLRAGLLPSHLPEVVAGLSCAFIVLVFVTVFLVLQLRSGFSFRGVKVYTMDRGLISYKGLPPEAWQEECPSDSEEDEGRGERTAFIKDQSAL
In short: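 Counterscreen measures cleavage of 2 microM BOC-RVRR-AMC, below its ~15 microM Km, by 5 nM full-length human furin at pH 7.0 after a 15-min compound preincubation. Inhibition derives from the 15-min fluorescence increase at 37C.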

[1] = system: Zika virus NS2B-NS3 protease (linked); assay: 384 well plate NINDS AMC confirmatory qHTS for Zika virus inhibitors (AID 1347163);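 also: linked protease at 5 30 or 60 nM final depending on run; fluorescence of AMC released from Ac-VKTGKR-AMC peptide cleaved by the protease; nearly all actives have a fitted effect of over 50% in size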
In short: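 Fluorescence at 355/460 nm was read after 25 minutes of cleavage of 30 microM Ac-VKTGKR-AMC at room temperature, in the dark. Before substrate addition, compounds (up to 1 mM final) sat ~15 minutes with 5, 30 or 60 nM linked protease. Signals were normalized to no-enzyme and no-inhibitor wells.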

[2] = system: Zika virus NS2B-NS3 protease (linked construct); assay: 384 well plate NINDS Rhodamine confirmatory qHTS for Zika virus inhibitors (AID 1347164);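 also: fluorescence from protease cleavage of Ac-LKRR-rhodamine 110 substrate; nearly all actives have a fitted effect of over 65% in size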
In short: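 Linked protease at a final 5 nM, 30 nM or 60 nM was preincubated ~15 min with compounds, then given 10 microM Ac-LKRR-Rhodamine 110. Fluorescence (ex 485/em 538 nm) after 25 min in the dark at room temperature.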

Measured: Potency
Also: top concentration of the series differs between compounds.

CCOC(=O)c1ccc(NC(=O)CSc2nc(-c3ccc(F)cc3)cc(C(F)(F)F)c2C#N)cc1
inactive: all assays above
